Test results published in the supplement of paper PMC11732987, “Enantioselective OTUD7B fragment discovery through chemoproteomics screening and high-throughput optimisation” (Communications Chemistry, 2025).

What was measured:
Experiment in all cases: log2 ratio of Biotin-Ahx-Ub-VS probe labelling (fragment/DMSO); higher = less target engagement (more negative = stronger competition), active = hit call of the paper (q ≤ 0.05, log2 ratio ≤ -1)
Details in all cases: compound concentration: 200 uM; treatment time: 3 h
ALG13 = molecular target: T1, ALG13 (UniProt Q9NP73)
T1 sequence (whole entry): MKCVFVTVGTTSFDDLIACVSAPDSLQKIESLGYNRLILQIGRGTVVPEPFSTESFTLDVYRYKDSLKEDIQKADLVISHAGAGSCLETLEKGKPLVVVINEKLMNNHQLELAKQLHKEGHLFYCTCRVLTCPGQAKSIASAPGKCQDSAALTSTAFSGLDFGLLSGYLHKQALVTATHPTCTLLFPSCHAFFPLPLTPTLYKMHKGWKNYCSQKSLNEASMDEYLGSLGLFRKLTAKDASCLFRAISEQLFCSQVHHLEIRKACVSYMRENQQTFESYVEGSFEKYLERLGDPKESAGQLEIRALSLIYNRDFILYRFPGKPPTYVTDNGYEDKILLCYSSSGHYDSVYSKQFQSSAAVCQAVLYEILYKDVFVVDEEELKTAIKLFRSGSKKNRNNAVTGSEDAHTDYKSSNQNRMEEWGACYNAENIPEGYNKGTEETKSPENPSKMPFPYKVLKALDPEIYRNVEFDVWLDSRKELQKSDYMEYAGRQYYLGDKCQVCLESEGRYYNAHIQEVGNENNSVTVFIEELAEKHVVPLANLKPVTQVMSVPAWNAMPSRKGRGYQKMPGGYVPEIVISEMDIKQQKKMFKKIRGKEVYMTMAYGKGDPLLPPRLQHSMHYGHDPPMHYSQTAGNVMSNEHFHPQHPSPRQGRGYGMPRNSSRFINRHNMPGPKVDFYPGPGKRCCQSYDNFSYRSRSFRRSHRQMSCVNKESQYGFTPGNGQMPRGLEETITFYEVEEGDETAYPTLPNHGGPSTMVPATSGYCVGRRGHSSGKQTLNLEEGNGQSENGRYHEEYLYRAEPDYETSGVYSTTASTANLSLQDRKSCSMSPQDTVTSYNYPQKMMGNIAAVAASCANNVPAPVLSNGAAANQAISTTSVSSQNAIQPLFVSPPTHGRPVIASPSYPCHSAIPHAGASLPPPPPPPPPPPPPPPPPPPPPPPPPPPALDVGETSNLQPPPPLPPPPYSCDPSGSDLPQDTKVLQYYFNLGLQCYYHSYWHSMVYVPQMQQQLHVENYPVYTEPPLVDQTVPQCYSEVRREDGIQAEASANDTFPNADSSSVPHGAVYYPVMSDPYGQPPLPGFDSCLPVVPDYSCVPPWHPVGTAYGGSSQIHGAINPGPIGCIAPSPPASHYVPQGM
Method in brief: (§1)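 Triplicate samples of HEK293T lysate, 495 µg each, received fragment at 200 µM or vehicle for 3 h, followed by Biotin-Ahx-Ub-VS (0.5 µM final) for 1 h. After NeutrAvidin enrichment of labelled DUBs and LysC/trypsin digestion, peptides were run by diaPASEF LC-MS/MS. The values are average log2 fragment/vehicle ratios from global-median-normalised Spectronaut label-free quantities, tested by unpaired t-test on proteins having ≥2 unique peptides.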

ATXN3 = ATXN3 (UniProt P54252)
Method in brief: as §1

BAP1 = molecular target: T2, BAP1 (UniProt Q92560)
T2 sequence (whole entry): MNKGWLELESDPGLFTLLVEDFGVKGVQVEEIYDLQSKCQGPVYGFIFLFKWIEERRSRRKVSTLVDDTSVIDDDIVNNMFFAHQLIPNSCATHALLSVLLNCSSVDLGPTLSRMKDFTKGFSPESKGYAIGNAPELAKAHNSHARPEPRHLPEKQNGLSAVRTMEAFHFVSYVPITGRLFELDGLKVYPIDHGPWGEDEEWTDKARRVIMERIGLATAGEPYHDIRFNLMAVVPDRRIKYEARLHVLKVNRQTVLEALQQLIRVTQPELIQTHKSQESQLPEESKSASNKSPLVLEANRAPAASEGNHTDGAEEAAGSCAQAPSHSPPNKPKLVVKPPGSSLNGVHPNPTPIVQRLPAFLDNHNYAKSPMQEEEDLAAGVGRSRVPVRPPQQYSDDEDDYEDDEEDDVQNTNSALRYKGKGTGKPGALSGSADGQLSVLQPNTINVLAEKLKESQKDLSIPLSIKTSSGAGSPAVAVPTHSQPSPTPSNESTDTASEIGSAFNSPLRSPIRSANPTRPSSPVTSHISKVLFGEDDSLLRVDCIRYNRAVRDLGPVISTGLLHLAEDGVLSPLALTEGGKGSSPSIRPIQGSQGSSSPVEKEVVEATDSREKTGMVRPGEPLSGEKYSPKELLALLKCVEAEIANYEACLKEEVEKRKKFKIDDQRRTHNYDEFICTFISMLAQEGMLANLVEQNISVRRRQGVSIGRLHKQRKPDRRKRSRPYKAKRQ
Method in brief: as §1

EIF3F = EIF3F (UniProt O00303)
Method in brief: as §1

EIF3H = EIF3H (UniProt O15372)
Method in brief: as §1

FAM105A = molecular target: T3, FAM105A (UniProt Q9NUU6)
T3 sequence (whole entry): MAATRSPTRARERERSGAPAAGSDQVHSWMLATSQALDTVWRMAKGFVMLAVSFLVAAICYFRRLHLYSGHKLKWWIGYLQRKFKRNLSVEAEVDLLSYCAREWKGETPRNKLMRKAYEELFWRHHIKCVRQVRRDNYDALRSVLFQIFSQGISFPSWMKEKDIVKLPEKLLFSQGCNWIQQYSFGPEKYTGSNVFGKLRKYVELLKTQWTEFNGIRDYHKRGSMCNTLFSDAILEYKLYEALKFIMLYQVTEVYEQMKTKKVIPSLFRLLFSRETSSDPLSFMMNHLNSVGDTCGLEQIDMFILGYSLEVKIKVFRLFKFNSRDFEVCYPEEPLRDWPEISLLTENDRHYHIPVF
Method in brief: as §1

OTUB1 = OTUB1 (UniProt Q96FW1)
Method in brief: as §1

OTUD4 = molecular target: T4, OTUD4 (UniProt Q01804)
T4 sequence (whole entry): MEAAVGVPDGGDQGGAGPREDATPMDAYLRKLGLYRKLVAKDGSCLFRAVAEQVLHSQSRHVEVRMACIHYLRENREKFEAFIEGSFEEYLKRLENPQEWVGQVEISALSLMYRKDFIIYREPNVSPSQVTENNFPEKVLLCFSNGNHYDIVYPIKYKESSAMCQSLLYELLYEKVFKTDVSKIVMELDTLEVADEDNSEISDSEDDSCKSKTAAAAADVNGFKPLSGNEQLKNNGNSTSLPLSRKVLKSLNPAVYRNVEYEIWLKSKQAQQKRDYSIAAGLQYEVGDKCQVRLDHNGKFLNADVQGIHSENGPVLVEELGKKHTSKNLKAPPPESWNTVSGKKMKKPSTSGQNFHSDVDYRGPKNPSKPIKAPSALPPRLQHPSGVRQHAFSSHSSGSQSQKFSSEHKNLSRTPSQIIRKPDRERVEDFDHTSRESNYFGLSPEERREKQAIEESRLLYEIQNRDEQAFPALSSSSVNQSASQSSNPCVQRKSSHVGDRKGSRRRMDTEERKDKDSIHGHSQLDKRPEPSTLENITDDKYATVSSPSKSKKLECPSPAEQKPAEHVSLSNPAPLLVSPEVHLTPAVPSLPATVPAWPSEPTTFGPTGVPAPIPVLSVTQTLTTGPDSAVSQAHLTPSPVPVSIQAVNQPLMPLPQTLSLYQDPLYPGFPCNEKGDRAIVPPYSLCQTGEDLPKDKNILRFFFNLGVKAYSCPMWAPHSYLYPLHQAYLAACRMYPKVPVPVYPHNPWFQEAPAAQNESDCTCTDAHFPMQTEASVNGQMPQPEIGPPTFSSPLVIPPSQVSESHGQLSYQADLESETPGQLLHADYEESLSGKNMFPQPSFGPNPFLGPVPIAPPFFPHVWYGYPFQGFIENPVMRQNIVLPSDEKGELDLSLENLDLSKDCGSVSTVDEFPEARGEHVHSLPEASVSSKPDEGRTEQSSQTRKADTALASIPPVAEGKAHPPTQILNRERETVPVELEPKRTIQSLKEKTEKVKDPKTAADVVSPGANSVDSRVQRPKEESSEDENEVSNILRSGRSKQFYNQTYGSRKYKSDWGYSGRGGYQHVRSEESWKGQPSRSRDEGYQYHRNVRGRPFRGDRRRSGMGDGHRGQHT
Method in brief: as §1

OTUD5 = molecular target: T5, OTUD5 (UniProt Q96G74)
T5 sequence (whole entry): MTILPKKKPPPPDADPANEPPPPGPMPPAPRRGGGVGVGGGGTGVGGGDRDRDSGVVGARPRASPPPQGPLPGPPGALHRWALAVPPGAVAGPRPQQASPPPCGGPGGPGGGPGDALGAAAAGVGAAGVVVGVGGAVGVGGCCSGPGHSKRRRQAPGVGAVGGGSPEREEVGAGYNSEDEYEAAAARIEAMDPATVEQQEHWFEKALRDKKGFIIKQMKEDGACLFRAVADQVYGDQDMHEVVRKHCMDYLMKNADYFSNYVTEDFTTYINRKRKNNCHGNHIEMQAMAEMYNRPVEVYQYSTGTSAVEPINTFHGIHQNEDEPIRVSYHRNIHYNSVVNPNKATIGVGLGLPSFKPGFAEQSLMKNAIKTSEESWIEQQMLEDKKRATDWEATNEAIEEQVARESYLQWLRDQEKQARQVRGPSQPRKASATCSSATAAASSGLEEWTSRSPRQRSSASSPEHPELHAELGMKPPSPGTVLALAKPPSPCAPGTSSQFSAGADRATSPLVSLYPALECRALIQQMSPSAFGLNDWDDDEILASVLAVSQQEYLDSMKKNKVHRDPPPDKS
Method in brief: as §1

Measured: log2 ratio of Biotin-Ahx-Ub-VS probe labelling

OTUB1, sequence (Q96FW1 whole entry): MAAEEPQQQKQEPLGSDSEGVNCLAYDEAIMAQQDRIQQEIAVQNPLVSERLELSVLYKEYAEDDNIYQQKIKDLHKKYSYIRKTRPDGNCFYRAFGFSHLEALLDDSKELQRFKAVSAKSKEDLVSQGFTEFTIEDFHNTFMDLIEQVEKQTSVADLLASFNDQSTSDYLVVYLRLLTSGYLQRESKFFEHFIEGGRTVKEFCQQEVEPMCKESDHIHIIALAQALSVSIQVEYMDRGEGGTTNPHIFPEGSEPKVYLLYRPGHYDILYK
ATXN3, sequence (P54252 whole entry): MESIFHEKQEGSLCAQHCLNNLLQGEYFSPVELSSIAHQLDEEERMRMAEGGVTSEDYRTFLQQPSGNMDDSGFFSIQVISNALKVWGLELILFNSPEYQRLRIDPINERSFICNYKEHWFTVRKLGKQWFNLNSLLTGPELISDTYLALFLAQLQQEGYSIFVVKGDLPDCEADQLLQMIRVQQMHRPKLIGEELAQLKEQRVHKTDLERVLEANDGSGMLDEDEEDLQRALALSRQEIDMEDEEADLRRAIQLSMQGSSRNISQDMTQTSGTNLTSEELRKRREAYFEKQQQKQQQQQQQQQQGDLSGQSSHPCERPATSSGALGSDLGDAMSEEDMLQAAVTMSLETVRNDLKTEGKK
EIF3F, sequence (O00303 whole entry): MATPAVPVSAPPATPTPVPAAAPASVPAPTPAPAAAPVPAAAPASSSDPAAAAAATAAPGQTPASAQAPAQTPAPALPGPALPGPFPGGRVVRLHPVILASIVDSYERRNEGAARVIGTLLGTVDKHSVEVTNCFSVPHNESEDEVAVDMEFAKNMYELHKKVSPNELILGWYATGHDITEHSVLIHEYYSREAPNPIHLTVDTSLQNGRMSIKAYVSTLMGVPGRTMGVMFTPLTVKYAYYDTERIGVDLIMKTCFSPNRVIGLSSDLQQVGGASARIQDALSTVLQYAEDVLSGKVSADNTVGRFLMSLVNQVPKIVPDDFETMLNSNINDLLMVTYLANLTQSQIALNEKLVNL
EIF3H, sequence (O15372 whole entry): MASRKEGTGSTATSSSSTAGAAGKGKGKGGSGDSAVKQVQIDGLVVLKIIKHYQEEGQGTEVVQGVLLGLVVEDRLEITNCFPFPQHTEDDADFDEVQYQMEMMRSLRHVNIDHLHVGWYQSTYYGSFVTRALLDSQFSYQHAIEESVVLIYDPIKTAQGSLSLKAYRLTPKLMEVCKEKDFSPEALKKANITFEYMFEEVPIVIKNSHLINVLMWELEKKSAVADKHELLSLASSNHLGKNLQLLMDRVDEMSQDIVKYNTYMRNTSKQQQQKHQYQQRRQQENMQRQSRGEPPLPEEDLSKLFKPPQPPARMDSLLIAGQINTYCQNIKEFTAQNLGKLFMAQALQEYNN

CC(NC(=O)CCl)c1csc(-c2ccccc2)n1.Cl (centres undefined)
active: BAP1 -3.84 | OTUD4 -1.31
inactive: ALG13 0.0117 | ATXN3 -0.556 | EIF3F -0.0347 | EIF3H -0.03 | FAM105A 0.268 | OTUB1 -0.0384 | OTUD5 -0.527
